Compound activity (PubChem BioAssay)
Only some compounds are listed: those with a hit (about 17% of all), similar ones and a draw of the others.
TDP1 cell CPT – qHTS for Inhibitors of human tyrosyl-DNA phosphodiesterase 1 (TDP1): qHTS in cells in presence of CPT. chicken DT40 Tdp1-/-;hTDP1 cells + 20 nM CPT, ATP luminescence, 48 h. Potency, µM (doses to about 46.2 µM), inactives show top-dose activity change, negative = growth inhibition, usual class: inhibitors. 420,000 compounds, 12% hits. AID 686979, 2013; note: % is set by controls: 0 for no effect and ±100 for the full control effect; nearly all actives have a fitted effect of over 55% in size
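Chicken DT40 Tdp1-/- cells complemented with human TDP1, 400 cells/well, exposed to compounds plus 20 nM camptothecin for at least 48 h at 37 C; viability read as ATP content by CellTiter-Glo luminescence.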
HepG2 viability – qHTS for Inhibitors of TGF-b: Cytotox Counterscreen | 410,000 compounds, 0.76% hits | HepG2 CAGA-GFP viability, ATP luminescence, 18 h | Potency, µM (doses to about 46.1 µM), without a hit: at the top dose activity change, negative = cytotoxicity, actives largely listed as cytotoxic
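CellTiter-Glo luminescence gave cytotoxicity after 18 hours at 37 degrees C. The cells were HepG2 CAGA-GFP in 1% FBS DMEM, stimulated with 500 pg/mL TGF-beta after compound addition. %Activity was normalised to no-cell wells (complete cell-killing) and DMSO (no toxicity), and curves were fitted and classified.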
TGFb inhibitor – qHTS for Inhibitors of TGF-b | HepG2 CAGA-GFP TGF-b/SMAD3 reporter, GFP fluorescence, 18 h; TGF-beta stimulated, 500 pg/mL final | Potency, µM (series often up to 46.1 µM), for inactives: at the top dose activity, negative = inhibition, usual class: inhibitors | 410,000 compounds, 1.2% hits | AID 588855, 2011; note: % is set by controls: 0 for no effect and ±100 for the full control effect; nearly all actives have a fitted effect of over 65% in size
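HEPG2 CAGA-GFP cells (1000/well, DMEM with 1% FBS) were pre-incubated 2 h at 37 degrees C, given compound by pin tool, then stimulated with TGF-beta at 500 pg/mL final for 18 h before per-cell GFP fluorescence imaging.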
ATXN viability – Viability Counterscreen for Primary qHTS for Inhibitors of ATXN expression. 400,000 compounds, 0.49% hits. S2 cells (HEK-293 line with an ATXN2-luciferase reporter) viability, CellTiter-Fluor protease fluorescence, 24 h. AID 651635, 2014. Potency, µM (doses to about 56.7 µM), usual class: cytotoxic; note: nearly all actives have a fitted effect of over 40% in size
ATXN2 expr inh – Primary qHTS for Inhibitors of ATXN expression | HEK-293 ATXN2-luciferase reporter, luminescence, 24 h | Potency, µM (titrated, usually from 57 µM), for the others: at the highest dose activity change, negative = inhibition, usual class: inhibitors | 360,000 compounds, 0.72% hits | AID 1745845, 2022; note: % is set by controls: 0 for no effect and ±100 for the full control effect; nearly all actives have a fitted effect of over 55% in size
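ATXN2-luciferase reporter cells (luciferase flanked by upstream and downstream ATXN2 gene portions) were treated 24 h at 37 °C with compounds at up to 57 uM. SteadyGlo luminescence gave expression; GF-AFC fluorescence gave viability.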
TDP1 cell noCPT – qHTS for Inhibitors of human tyrosyl-DNA phosphodiesterase 1 (TDP1): qHTS in cells in absence of CPT; Potency, µM (highest dose often 46.2 µM), without a hit: at the top dose activity change, negative = growth inhibition, hits mostly inhibitors; 420,000 compounds, 15% hits; DT40 Tdp1-/- hTDP1 cells, no CPT, ATP luminescence, 48 h; AID 686978, 2013; note: % is set by controls: 0 for no effect and ±100 for the full control effect; nearly all actives have a fitted effect of over 55% in size
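Growth of hTDP1-complemented DT40 Tdp1-knockout cells is measured by ATP luminescence after at least 48 hr compound exposure at 37 °C, with DMSO substituting for the 20 nM CPT used in the parallel screen.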
Active calls of the source: *; [ ] = another dose, or the depositor's remark. Calls come from the whole dose curve; as a rule, active = well fitted curve in the direction sought with a large enough effect; inconclusive = small, poorly fitted or top-dose-only effect, or another doubt; inactive = no such curve, though single readings can be large; an effect the other way counts as inactive or inconclusive. Potency is the fitted concentration of half-maximal effect.

Screening O=C1NC2(CCCC2)N=C1c1ccc(Cl)cc1 returned TDP1 cell CPT -28.0%, HepG2 viability 14.3%, TGFb inhibitor -25.4%, ATXN viability inactive, ATXN2 expr inh 14.9% and TDP1 cell noCPT 0.5%.
`CC1=CC(C)(C)NC(=S)N1c1ccc(N(C)C)cc1` gave TDP1 cell CPT -1.9%, HepG2 viability 3.7%, TGFb inhibitor 19.9%, ATXN viability inconclusive, ATXN2 expr inh -21.5% and TDP1 cell noCPT -23.0%.
C/C(=N\NC(=O)c1ccccc1Cl)c1ccccn1 was read as TDP1 cell CPT 2.91µM*, HepG2 viability -13.5%, TGFb inhibitor inconclusive, ATXN viability inconclusive and TDP1 cell noCPT 2.91µM*.
Screening Cn1nc(C(=O)OCc2ccc(F)cc2)c2ccccc2c1=O returned TDP1 cell CPT 2.1%, HepG2 viability -12.9%, TGFb inhibitor 11.0%, ATXN viability inactive, ATXN2 expr inh -21.5% and TDP1 cell noCPT inconclusive.
Screening N#Cc1ccc(-c2ccc(OCC3CNC(=O)O3)cc2)cc1 (stereo not given) returned TDP1 cell CPT 8.2µM*, HepG2 viability 16.2%, TGFb inhibitor -20.9%, ATXN viability inactive, ATXN2 expr inh 23.7% and TDP1 cell noCPT 13µM*.
For CCc1ccc(C(C(=O)NC2CCCC2)N(C(=O)/C=C/C(=O)Nc2cc(C)on2)c2ccccc2C)cc1 (stereo not given) the results were TDP1 cell CPT 16.4µM*, HepG2 viability -6.5%, TGFb inhibitor inconclusive, ATXN viability inconclusive and TDP1 cell noCPT 16.4µM*.
Screening Nc1cccc2cccc([N+](=O)[O-])c12 returned TDP1 cell CPT -17.8%, HepG2 viability -19.0%, TGFb inhibitor -2.9%, ATXN viability inconclusive, ATXN2 expr inh -6.3% and TDP1 cell noCPT -28.5%.
`Cc1cc(NCCCN(C)C)n2c(nc3ccccc32)c1C#N` gave TDP1 cell CPT -21.8%, HepG2 viability -34.8%, TGFb inhibitor -0.6%, ATXN2 expr inh inconclusive and TDP1 cell noCPT inconclusive.
Screening Oc1ccc(C[C@H]2CN([C@@H](Cc3ccccc3)CN3CCC[C@@H]3CN3C(=S)NC[C@@H]3Cc3ccccc3)C(=S)N2CC2CCCCC2)cc1 returned TDP1 cell CPT inconclusive, HepG2 viability -32.8%, TGFb inhibitor 12.6µM*, ATXN viability inconclusive, ATXN2 expr inh 0.0% and TDP1 cell noCPT 25.9µM*.
`Fc1ccc2cnc(CCO[C@H]3CCCCO3)cc2c1` gave TDP1 cell CPT -20.5%, HepG2 viability -8.2%, TGFb inhibitor -2.4%, ATXN viability inactive, ATXN2 expr inh -7.4% and TDP1 cell noCPT -5.4%.
For CC(C)NC(=O)c1cc(C2CCCCN2C(=O)c2cc(C(C)(C)C)nn2C)on1 (stereo not given) the results were TDP1 cell CPT inconclusive, HepG2 viability -4.9%, TGFb inhibitor -2.2%, ATXN viability inactive, ATXN2 expr inh -8.6% and TDP1 cell noCPT 13µM*.
Screening COc1cc2c(cc1NC(=O)c1cccc(S(=O)(=O)N(C)C)c1)oc1ccccc12 returned TDP1 cell CPT 10.3µM*, HepG2 viability -15.2%, TGFb inhibitor 1.0%, ATXN viability inactive, ATXN2 expr inh 21.1% and TDP1 cell noCPT 14.6µM*.
For O=C(c1cc(-c2ccc(Br)cc2)nc2ccccc12)N1CCC1 the results were TDP1 cell CPT inconclusive, HepG2 viability -73.1%, TGFb inhibitor -1.9%, ATXN viability inactive, ATXN2 expr inh -9.6% and TDP1 cell noCPT inconclusive.
Screening Cc1cccc(N2CCN(C(=O)CN3C(=O)COc4ccc(S(=O)(=O)N5CCCCCC5)cc43)CC2)c1C returned TDP1 cell CPT inconclusive, HepG2 viability -0.6%, TGFb inhibitor inconclusive, ATXN viability inactive, ATXN2 expr inh 10.5% and TDP1 cell noCPT 16.4µM*.
O=C(COC(=O)CNC(=O)c1ccc(Cl)cc1Cl)NNC(=O)c1ccccc1F was read as TDP1 cell CPT 11.4%, HepG2 viability -1.2%, TGFb inhibitor 10.6%, ATXN viability inactive, ATXN2 expr inh -10.9% and TDP1 cell noCPT -18.3%.
O=C1c2ccccc2C(=O)N1CCCCc1cn(C[C@H]2CC[C@@H]([C@@H]3CC[C@H](Cn4cc(CCCCN5C(=O)c6ccccc6C5=O)nn4)O3)O2)nn1 was read as TDP1 cell CPT 16.4µM*, HepG2 viability -3.8%, TGFb inhibitor inconclusive, ATXN viability inconclusive, ATXN2 expr inh -1.6% and TDP1 cell noCPT 16.4µM*.
For O=C(Nc1cccc(F)c1)N1CC[C@@]2(CCCNC2)C1 the results were TDP1 cell CPT -17.4% and TDP1 cell noCPT -24.1%.
CCN(CC)S(=O)(=O)c1cc(NC(=O)c2cc(-c3ccccn3)nc3ccccc23)ccc1C was read as TDP1 cell CPT 23.1µM*, HepG2 viability -19.8%, TGFb inhibitor -3.8%, ATXN viability inconclusive, ATXN2 expr inh -36.4% and TDP1 cell noCPT 14.6µM*.
`CN(C)CCNC(=O)/C(=C/c1ccc(-c2ccc(Cl)cc2)o1)NC(=O)c1ccccc1` gave TDP1 cell CPT inconclusive, HepG2 viability 15.8µM*, TGFb inhibitor inconclusive, ATXN viability inactive, ATXN2 expr inh -18.1% and TDP1 cell noCPT inconclusive.
COCCn1c(SCC(=O)Nc2cccc(C)c2C)nc2c(oc3ccccc32)c1=O was read as TDP1 cell CPT -13.0%, HepG2 viability 2.9%, TGFb inhibitor inconclusive, ATXN viability inactive, ATXN2 expr inh 2.4% and TDP1 cell noCPT -13.2%.
Screening CC(C)(C)c1nn(-c2ccccc2)c2[nH]c(=O)c(CNc3ccc4c(c3)OCCO4)cc12 returned TDP1 cell CPT -29.5%, HepG2 viability 6.8%, TGFb inhibitor inconclusive, ATXN viability inactive, ATXN2 expr inh -11.1% and TDP1 cell noCPT -20.5%.
For CN(C)CCCN(C(=O)c1ccc(S(=O)(=O)N(C)C)cc1)c1nc2cc3c(cc2s1)OCO3 the results were TDP1 cell CPT inconclusive, HepG2 viability -9.6%, TGFb inhibitor 3.4%, ATXN viability inactive, ATXN2 expr inh -30.5% and TDP1 cell noCPT inconclusive.
Screening CC(C)(C)CN1CCC(Oc2cccc(C(=O)N3CCNC(=O)C3(C)C)c2)CC1 returned TDP1 cell CPT -10.1%, HepG2 viability -5.9%, TGFb inhibitor 0.9%, ATXN viability inactive, ATXN2 expr inh 2.6% and TDP1 cell noCPT 13.1%.
O=C(NCCc1ccccc1)C1CCCN(S(=O)(=O)c2cccc3nonc23)C1 (stereo not given) was read as TDP1 cell CPT -13.5%, HepG2 viability -1.9%, TGFb inhibitor -7.6%, ATXN viability inactive, ATXN2 expr inh -6.3% and TDP1 cell noCPT inconclusive.
